Screening results as filed in PubChem BioAssay.
FLuc counter = firefly luciferase modulation, counter-screen for miR-21 project. purified FLuc, Km substrates, luminescence inhibition. Potency, µM (top dose mostly 57.5 µM), inactives show at the top dose activity change, negative = inhibition, hits mostly inhibitors. actives 6.9% (n = 360,000). P08659;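 note: plate controls were vehicle for no effect and reference inhibitor for full effect; nearly all actives have a fitted effect of over 55% in size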
Target sequence (P08659 whole entry, looked up): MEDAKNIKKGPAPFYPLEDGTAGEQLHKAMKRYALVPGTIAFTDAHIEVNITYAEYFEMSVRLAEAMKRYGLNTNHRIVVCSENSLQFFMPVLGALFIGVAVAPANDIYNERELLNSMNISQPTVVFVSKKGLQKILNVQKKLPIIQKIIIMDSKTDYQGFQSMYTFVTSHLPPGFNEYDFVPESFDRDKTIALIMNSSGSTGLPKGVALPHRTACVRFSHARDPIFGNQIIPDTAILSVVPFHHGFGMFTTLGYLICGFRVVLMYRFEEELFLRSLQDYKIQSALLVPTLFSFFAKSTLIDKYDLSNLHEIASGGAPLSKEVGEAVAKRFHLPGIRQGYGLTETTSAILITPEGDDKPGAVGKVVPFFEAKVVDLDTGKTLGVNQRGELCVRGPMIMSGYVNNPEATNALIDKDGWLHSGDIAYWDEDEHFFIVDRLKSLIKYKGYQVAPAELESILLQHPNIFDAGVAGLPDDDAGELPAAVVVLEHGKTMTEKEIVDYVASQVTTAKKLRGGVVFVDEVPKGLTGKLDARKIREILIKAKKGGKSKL
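Purified P. pyralis luciferase, 10 nM final, with Km-level 10 uM D-luciferin and 10 uM ATP in 50 mM Tris acetate pH 7.5, 10 mM Mg acetate, 0.01% Tween-20, 0.05% BSA; 6-point qHTS titration about 60 µM downward; luminescence read.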
Rab9 prom act = Rab9 promoter activation. AID 485297. Huh7 Rab9 promoter-luciferase reporter, luminescence, 24 h. Potency, µM (series often up to 9.22 µM), without a hit: at the highest dose activation, negative = inhibition, actives largely listed as activators. actives 2.8% (n = 320,000); note: % of control where 0% means no effect; nearly all actives have a fitted effect of over 60% in size
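Luminescence from Amplite-detected luciferase (10 minutes, ambient) reports Rab9 promoter activation. Before that, stable Rab9-luciferase Huh7 cells (1500/well, reduced-serum OP-MEM I plus 10% FBS) were exposed to compound for 24 hours at 37C.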
ELG1 genotox = genotoxicity induction in ELG1-luciferase HEK293T cells; HEK293T ELG1-luciferase reporter, luminescence, 16 h; AID 504466; actives 1.3% (n = 330,000); Potency, µM (doses to about 46 µM), for the others: at the highest dose activity change, positive = activation, most hits filed as activators; note: % of control where 0% means no effect; nearly all actives have a fitted effect of over 60% in size
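Reporter readout depends on ELG1 protein level, which increases with genetic stress. After 16 hr compound exposure at 37 °C, luciferase activity was quantified using ONE-Glo.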
NPC1 prom act = activates the NPC1 promoter. Huh7 NPC1 promoter luciferase reporter, 24 h. Potency, µM (top dose mostly 9.22 µM), inactives show at the top dose activation, usual class: activators. actives 2.4% (n = 320,000). AID 485313; note: % of control where 0% means no effect; nearly all actives have a fitted effect of over 60% in size
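Readout is luciferase luminescence, reflecting NPC1 promoter activation in stably transfected Huh7 cells after 24 h compound exposure at 37 °C in reduced-serum medium with 10% FBS.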
SMN2 splice up = increases expression of the SMN2 splice variant | HEK293 SMN2-luciferase splicing reporter, luminescence, 30-36 h | Potency, µM (highest dose often 46.1 µM), inactives show at the top dose activity change, positive = activation, usual class: activators | actives 2.8% (n = 210,000); note: % of control where 0% means no effect; nearly all actives have a fitted effect of over 55% in size
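HEK293 cells carry an SMN2 minigene-luciferase reporter in which exon 7 inclusion puts luciferase in frame. Cells were seeded at 2000 cells/well, attached for 10-12 hours, then exposed to compounds for 30-36 hours at 37C before ONE-Glo luminescence.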
Active calls of the source: *; ? = inconclusive; . = no result given; [ ] = another dose, or the depositor's remark. This is a sample that favours compounds with a hit; in the whole collection about 7.4% have one here. Calls come from the whole dose curve; as a rule, active = well fitted curve in the direction sought with a large enough effect; inconclusive = small, poorly fitted or top-dose-only effect, or another doubt; inactive = no such curve, though single readings can be large; an effect the other way counts as inactive or inconclusive. Potency is the fitted concentration of half-maximal effect.

SMILES	FLuc counter	Rab9 prom act	ELG1 genotox	NPC1 prom act	SMN2 splice up
c1ccc(-n2cnnc2SCc2cn3ccsc3n2)cc1	3%	-7%	1%	-8%	-5%
CCOc1ccc(S(=O)(=O)N/N=C2/CC(c3ccccc3)Oc3ccccc32)cc1 (stereo unspecified)	21µM*	0%	8%	2%	?
O=C(O)c1cccc(NC(=S)N/N=C/c2ccccn2)c1	0.38µM*	0.32µM*	?	0.28µM*	0.89µM*
CCOC(=O)CC(=O)CSc1ncnc2c1cnn2-c1ccccc1	24µM*	?	?	?	9%
Cc1ccc(CNC(=O)CCCc2cn(C)c3ccccc23)cc1	-3%	5%	0%	-4%	.
Cc1nn(-c2ccccc2)c(Cl)c1/C=N/O	?	0%	8%	-6%	?
O=C(OCCc1ccccc1)c1cc(O)c(O)c(O)c1	24µM*	16%	?	-2%	.
CCc1ccc(-c2cc(C(=O)NN3CCOCC3)c3ccccc3n2)cc1	4.8µM*	3%	3%	10%	1%
O=C(c1ccc(-c2ccccc2Cl)o1)N1CCN(c2ccccc2O)CC1	?	2%	-1%	12%	.
CCN(CC)c1ccc(/C=N/Nc2ccccc2)c(O)c1	21µM*	15%	8%	11%	5%
Cc1ccc([C@@H]2[C@@H]3C(=O)N(C)C(=O)[C@@H]3[C@@H]3C(=O)Nc4ccccc4C(=O)N23)cc1	-6%	1%	0%	0%	.
